# PubChem BioAssay (Tox21)
# Records with an inconclusive call do not appear. Active and inactive are the calls of the source. Calls follow the shape of the dose curve; as a rule, active = well fitted cell-killing curve with a large enough effect in the repeat runs; inconclusive = weak or mixed curves, or effect the other way; inactive = flat fitted curve, though single readings scatter.
# Assay: qHTS assay to identify small molecule antagonists of the androgen receptor (AR) signaling pathway using the MDA cell line - cell viability counter screen (AID 743041; also: nearly all actives have a fitted effect of over 45% in size)
# Details: MDA-kb2 viability, CellTiter-Fluor, 16 h, cells co-treated with R1881 androgen agonist; series mostly up to 70.3 µM; viability change, negative = cytotoxic: at the top concentration
# Description: National Center for Advancing Translational Sciences [NCATS]
# NIH Chemical Genomics Center [NCGC]
# U.S. Environmental Protection Agency [EPA]
# National Institutes of Environmental Health Sciences [NIEHS]
# National Toxicology Program [NTP]
# U.S. Food and Drug Administration [FDA]
# Androgen receptor (AR), a nuclear hormone receptor, plays a critical role in AR-dependent prostate cancer and other androgen related diseases. Endocrine disrupting chemicals (EDCs) and their interactions with steroid hormone receptors like AR may cause disruption of normal endocrine function as well as interfere with metabolic homeostasis, reproduction, developmental and behavioral functions. To identify the compounds that inhibit AR signaling, MDA-kb2 AR-luc cell line (from ATCC, deposited by Wilson et al.) was used to screen the Tox21 10K compound library. MDA-kb2 AR-luc cell line is human breast carcinoma cell line that was stably transfected with a luciferase reporter gene under control of the MMTV promoter containing response elements for both androgen receptor (AR) and glucocorticoid receptor (GR). The cytotoxicity of the Tox21 compound library against the MDA-kb2 AR-luc cell line was tested in parallel by measuring the cell viability using CellTiter-Fluor assay (Promega, Madison, WI) in the same wells.
# Tox21 Assay Protocol Summary:
# MDA-kb2 AR-luc cells were dispensed at 3,000 cells/4 uL/well of culture medium into white wall/solid-bottom 1536-well plates using a Multidrop Combi (ThermoFisher Scientific, Waltham, MA) dispenser. After the assay plates were incubated at a 37C and 0% CO2 for 5 hr, 23 nL of compounds dissolved in DMSO, positive controls or DMSO only was transferred to the assay plate by a Pintool station (Kalypsys, San Diego, CA), followed by addition of 1 uL of agonist (R1881) in culture medium using a Bioraptr Flying Reagent Dispenser (FRD) workstation (Beckman Coulter, Indianapolis, IN, USA). The plates were incubated at a 37C and 0% CO2 for 16 h. After 15.5 h incubation, 1uL of CellTiter-Fluor reagent (Promega) was added using a Bioraptr FRD to each plate for measuring cytotoxicity. The fluorescence intensity was quantified on a ViewLux plate reader (PerkinElmer, Shelton, CT) following 30 min incubation at 37C and 0% CO2.
# % is scaled to controls: 0 for no effect and ±100 for the full control effect.
Structure (SMILES),"viability change, negative = cytotoxic",outcome
NCC1CCC(C(=O)Oc2ccc(CCC(=O)O)cc2)CC1 (stereo not given),-5.06% (inactive),
C/C=C(\C)C=O,-1.41% [at 95 µM] (inactive),
CC(CN1CC(=O)NC(=O)C1)N1CC(=O)NC(=O)C1 (stereo not given),2.31% (inactive),
C=CCCCCCCCCOC(C)=O,6.89% (inactive),
CCc1ncc(C)[nH]1,6.86% (inactive),
CCCOc1ccc(C(=O)OCCN(CC)CC)cc1N,2.84% (inactive),
CC(=O)c1c(C)cc(C(C)(C)C)cc1C,-2.97% (inactive),
COC(=O)C(c1ccccc1Cl)N1CCc2sccc2C1 (stereo not given),2% (inactive),
O=C(O)CCCCCCCCCC(=O)O,0.0718% (inactive),
COC(=O)c1ccccc1Cl,-1.77% (inactive),
O=c1[nH]c(=O)c2cn[nH]c2[nH]1,0.0024% (inactive),
CCOC(=O)[C@H](CCc1ccccc1)N[C@H]1CS[C@H](c2cccs2)CN(CC(=O)O)C1=O,-17.1% (inactive),
N[C@H]1C(O)O[C@H](CO)[C@@H](O)[C@@H]1O (stereo not given in full),-1.09% (inactive),
O=P(O)(O)C(O)(Cc1cccnc1)P(=O)(O)O,-0.335% (inactive),
Nc1ccc(C(=O)NCC(=O)O)cc1,-17.8% [at 32.5 µM] (inactive),
C[Si](C)(C)O[Si](O)(O)O,-0.369% (inactive),
CC(C)=CCC/C(C)=C\C#N,8.1% (inactive),
O=C(c1ccccc1)c1cccc(O)c1,9.4% [at 95 µM] (inactive),
CCCCCCCOC(C)=O,4.7% (inactive),
O=C(O)COc1ccc2ccccc2c1,4.37% (inactive),

Structure (SMILES),"viability change, negative = cytotoxic",outcome
CCOCCOCCOC(C)=O,3.24% [at 95 µM] (inactive),
COCc1nnc(-c2ccc[n+]([O-])c2)n1-c1c(Cl)c(Cl)cc2[nH]c(=O)c(=O)[nH]c12,-0.2% (inactive),
Cc1ccc(O)c([N+](=O)[O-])c1,-2.36% [at 95 µM] (inactive),
CCCC[O][Al]([O]CCCC)[O]CCCC,3.82% (inactive),
NC(=O)CC[C@@H](N)C(=O)O,6.31% (inactive),
Cc1ccc(O)c(C(=O)c2ccccc2)c1,5.31% [at 95 µM] (inactive),
Cc1cc(C)c(N)c(Cl)c1,5.26% (inactive),
CCCCCCCCCCCCCCBr,-3.85% [at 95 µM] (inactive),
CCCCC(CC)CCC(CC(C)C)OS(=O)(=O)O (stereo not given),,inactive
O=Cc1ccccc1S(=O)(=O)O,5.02% (inactive),
CCCC(=O)OC,-0.813% (inactive),
C/C(=N\O)c1ccc(OCC(=O)N2CCCCC2)cc1,0.562% (inactive),
C=CC(=O)CC,-4.39% [at 95 µM] (inactive),
CCc1ccc(CC)cc1,6.3% [at 95 µM] (inactive),
C=C(C)C(=O)OCCCC,-0.252% [at 95 µM] (inactive),
CCCCCCCCCCCBr,-0.0219% (inactive),
CC/C=C/CCCCCCCCCCOC(C)=O,6.83% (inactive),
CCC(=O)OCCOc1ccccc1,-19% (inactive),
C=CC(C)(CCC=C(C)C)OC(=O)C(C)C (stereo not given),-3.97% (inactive),
c1coc(Cn2cccc2)c1,3.76% (inactive),
